In all, about 5,500 compounds went through this assay and about 2,000 (36%) were called active. Another 18% or so got no clear call; they are omitted. No stated cut-off is given here; in the data, active means normalized growth mostly below about 0.91 (no sharp cut-off); inconclusive means no clear call, values can overlap the other calls; inactive means mostly above about 0.92. This is one part of the list.
Experiment: chemical genetic growth profiling, strain panel (AID 1159580);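 further: tested at 20 µM; growth read once vehicle control cultures reached saturation at 30 °C; 1 = growth at the plate median or of vehicle wells; lower values mean less growth of the strain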
Conditions: S. cerevisiae deletion strains, growth OD

Measured: normalized growth

CCC1(O)CC(OC2CC(N(C)C)C(OC3CC(O)C(OC4CCC(=O)C(C)O4)C(C)O3)C(C)O2)c2c(cc3c(c2O)C(=O)c2c(O)cccc2C3=O)C1C(=O)OC (stereo not drawn)
active: locus YML032C, strain rad52, hits give low values 0.893
inactive: locus YAL013W, strain DEP1, hits give low values 0.986 | locus YBR021W, strain FUR4, hits give low values 1.07 | locus YBR229C, strain ROT2, hits give low values 1 | locus YCL029C, strain bik1, hits give low values 1 | locus YDL035C, strain GPR1, hits give low values 0.978 | locus YDL074C, strain BRE1, hits give low values 0.998 | locus YDL101C, strain DUN1, hits give low values 0.992 | locus YDL134C, strain PPH21, hits give low values 1.01 | locus YDL185W, strain tfp1, hits give low values 1.01 | locus YDL192W, strain arf1, hits give low values 1.01 | locus YDR101C, strain arx1, hits give low values 1.01 | locus YDR150W, strain NUM1, hits give low values 1 | locus YDR162C, strain NBP2, hits give low values 0.981 | locus YDR318W, strain mcm21, hits give low values 1.01 | locus YDR388W, hits give low values 1.01 | locus YDR502C, strain sam2, hits give low values 1 | locus YEL061C, strain CIN8, hits give low values 1.01 | locus YER110C, hits give low values 1.01 | locus YER155C, strain BEM2, hits give low values 1.01 | locus YER167W, strain BCK2, hits give low values 1.01 | locus YGL078C, strain dbp3, hits give low values 1.01 | locus YGL086W, strain mad1, hits give low values 0.992 | locus YGL248W, strain PDE1, hits give low values 0.981 | locus YGR135W, strain pre9, hits give low values 1.01 | locus YGR229C, strain SMI1, hits give low values 0.96 | locus YGR252W, strain gcn5, hits give low values 1.03 | locus YHR030C, strain SLT2, hits give low values 1 | locus YHR079C, strain IRE1 (second series), hits give low values 1.01 | locus YHR094C, strain hxt1, hits give low values 1.01 | locus YHR129C, strain ARP1, hits give low values 0.995 | locus YHR200W, strain rpn10, hits give low values 1.01 | locus YIL066C, strain RNR3, hits give low values 1 | locus YIL073C, strain SPO22, hits give low values 1.04 | locus YIL125W, strain kgd1, hits give low values 1 | locus YIR030C, strain dcg1, hits give low values 1.01 | locus YJL095W, strain BCK1, hits give low values 0.983 | locus YJL134W, strain LCB3, hits give low values 1.01 | locus YJL168C, strain set2, hits give low values 1.01 | locus YJL187C, strain SWE1 (second series), hits give low values 0.998 | locus YJR043C, strain POL32, hits give low values 0.986 | locus YJR075W, strain HOC1, hits give low values 0.975 | locus YKL009W, strain mrt4, hits give low values 1.01 | locus YKL068W, hits give low values 1 | locus YKL085W, strain MDH1 (second series), hits give low values 0.993 | locus YKL085W, strain MDH1, hits give low values 0.993 | locus YKR001C, strain vps1, hits give low values 1.01 | locus YLR039C, strain RIC1, hits give low values 0.981 | locus YLR058C, strain SHM2, hits give low values 1 | locus YLR102C, strain apc9, hits give low values 1.01 | locus YLR262C, strain YPT6, hits give low values 0.958 | locus YLR268W, strain sec22, hits give low values 0.98 | locus YLR330W, strain CHS5, hits give low values 1 | locus YLR342W, strain FKS1 (second series), hits give low values 0.976 | locus YLR371W, strain rom2, hits give low values 1.01 | locus YLR418C, strain cdc73, hits give low values 1.01 | locus YML016C, strain PPZ1, hits give low values 0.997 | locus YML124C, strain tub3, hits give low values 0.999 | locus YMR078C, strain ctf18, hits give low values 1.01 | locus YMR223W, strain ubp8, hits give low values 1 | locus YMR263W, strain SAP30, hits give low values 0.998 | locus YMR307W, strain GAS1, hits give low values 0.601 | locus YNL067W, strain RPL9B, hits give low values 0.992 | locus YNL233W, strain BNI4, hits give low values 0.997 | locus YNL250W, strain rad50, hits give low values 0.999 | locus YNL271C, strain bni1, hits give low values 1 | locus YNL298W, strain CLA4, hits give low values 1.02 | locus YNL307C, strain MCK1, hits give low values 1.01 | locus YNR052C, strain pop2, hits give low values 0.996 | locus YOL006C, strain TOP1, hits give low values 0.812 | locus YOL012C, strain htz1 0.589 | locus YOL147C, strain pex11, hits give low values 1.01 | locus YOR061W, strain CKA2, hits give low values 1 | locus YOR069W, strain VPS5, hits give low values 1 | locus YOR136W, strain idh2, hits give low values 1 | locus YOR144C, strain elg1, hits give low values 1 | locus YOR184W, strain ser1, hits give low values 0.982 | locus YOR316C, strain cot1, hits give low values 1.01 | locus YPR119W, strain clb2, hits give low values 1.02 | locus YPR141C, strain kar3, hits give low values 0.986 | locus YPR163C, strain tif3, hits give low values 1.02 | locus YPR167C, strain met16, hits give low values 1 | strain wtn01, hits give low values 0.983

— PubChem BioAssay AID1159580 (chemical genetic matrix, 2015)
